Screening results as filed in PubChem BioAssay.
The sample as a whole holds a higher share of hits than the screen did.
IDE exosite inh: insulin-degrading enzyme (human) exo-site inhibition; P14735; purified IDE, FL-6b probe fluorescence polarization; active compounds read low; z-score at 20 µM; 17,000 tested, 6.3% active; AID 1259349;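 active = z-score of -3 or lower, meaning strong loss of probe binding signal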;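 note: His-tagged human IDE residues 42-1019 made in E. coli with 30 nM FL-6b probe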
Target sequence (P14735 42-1019 limits assumed): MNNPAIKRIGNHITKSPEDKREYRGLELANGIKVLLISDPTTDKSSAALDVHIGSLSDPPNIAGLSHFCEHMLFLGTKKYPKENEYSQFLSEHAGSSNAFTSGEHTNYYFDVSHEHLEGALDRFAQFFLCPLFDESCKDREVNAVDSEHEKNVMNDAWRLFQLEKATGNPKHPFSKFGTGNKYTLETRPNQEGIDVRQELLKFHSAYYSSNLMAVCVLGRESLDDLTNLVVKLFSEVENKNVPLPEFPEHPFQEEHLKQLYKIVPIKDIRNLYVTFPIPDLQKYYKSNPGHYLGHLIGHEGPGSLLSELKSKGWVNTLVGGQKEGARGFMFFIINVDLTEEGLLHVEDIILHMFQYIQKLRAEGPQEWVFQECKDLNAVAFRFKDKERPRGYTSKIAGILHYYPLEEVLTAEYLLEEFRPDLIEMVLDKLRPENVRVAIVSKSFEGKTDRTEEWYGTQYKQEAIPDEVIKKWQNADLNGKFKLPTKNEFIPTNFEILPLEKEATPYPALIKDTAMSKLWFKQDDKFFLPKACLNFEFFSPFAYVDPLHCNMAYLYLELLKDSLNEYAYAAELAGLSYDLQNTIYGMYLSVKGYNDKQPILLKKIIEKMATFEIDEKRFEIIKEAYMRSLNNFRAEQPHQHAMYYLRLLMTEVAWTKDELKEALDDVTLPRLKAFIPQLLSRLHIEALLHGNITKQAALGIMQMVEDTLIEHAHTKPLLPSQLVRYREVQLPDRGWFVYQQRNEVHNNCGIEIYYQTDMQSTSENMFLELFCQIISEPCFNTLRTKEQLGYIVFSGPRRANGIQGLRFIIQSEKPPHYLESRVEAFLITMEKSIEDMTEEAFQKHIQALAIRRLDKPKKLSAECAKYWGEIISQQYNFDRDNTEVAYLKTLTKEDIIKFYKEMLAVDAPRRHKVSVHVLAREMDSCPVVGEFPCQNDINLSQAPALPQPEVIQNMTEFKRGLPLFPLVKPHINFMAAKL
Each line names hits and unclear results; the compound was inactive in the other large screens.

COc1cccc(-c2ccc3n(c2=O)C[C@@H]2[C@@H](CO)[C@H](C(=O)NCC4CC4)[C@H]3N2S(C)(=O)=O)c1	none
COc1cccc(C(=O)Nc2ccc3c(c2)C(=O)N(C)[C@H]2CC[C@@H](CC(=O)N[C@@H](C)c4ccccc4)O[C@H]2CO3)c1	IDE exosite inh -3.3
COc1ccccc1-c1ccccc1[C@@H]1[C@@H](C#N)N(C(=O)CN(C)C)[C@@H]1CO	none
N#C[C@@H]1[C@@H](c2ccc(C#Cc3ccccc3F)cc2)[C@H](CO)N1C(=O)C1CCCCC1	none
Cc1ccc(S(=O)(=O)Nc2ccc3c(c2)C(=O)N([C@H](C)CO)C[C@H](C)[C@H](CN(C)S(=O)(=O)c2cccs2)OCCCC[C@H](C)O3)cc1	none
CN(C)CC(=O)N1[C@H](CO)[C@@H](c2ccc(-c3ccc(C(=O)N(C)C)cc3)cc2)[C@@H]1C#N	none
Cc1ccc(-c2ccc([C@H]3[C@@H](CO)N4C(=O)CN(C(=O)NC(C)C)C[C@@H]34)cc2)cc1	none
Cc1noc(C)c1C(=O)N(C)C[C@H]1OCc2ccccc2-c2ccccc2C(=O)N([C@H](C)CO)C[C@@H]1C	none
CC(=O)NC[C@@H]1[C@H](c2ccc(-c3ccccc3)cc2)[C@H](CO)N1C(=O)C1CCC1	none
CN(C)CC(=O)N1CCCCN2[C@H](CO)[C@@H](c3ccc(-c4cccnc4)cc3)[C@@H]2C1	none
COc1ccc(-c2ccc([C@H]3[C@@H](CO)N4C(=O)CNC[C@H]34)cc2)cc1	IDE exosite inh -3.2
CO[C@H]1CC[C@H]2CCOc3ccc(C#N)cc3C(=O)N(C)C[C@H](c3ccccc3)CC(=O)N(C)C[C@@H]1O2	none
Cc1cccc(-c2ccc([C@H]3[C@@H](CO)N4CCCCN(S(=O)(=O)c5ccccc5F)C[C@@H]34)cc2)c1	none
COc1cccc(-c2ccc([C@H]3[C@H](CO)N4C(=O)CN(C(=O)C5CCCCC5)C[C@@H]34)cc2)c1	IDE exosite inh -5.64
CN(C)C(=O)c1ccc(-c2ccc([C@@H]3[C@@H](CO)N4CCCCN(Cc5ccncc5)C[C@@H]34)cc2)cc1	none
C[C@H](O)C#Cc1ccc([C@@H]2[C@@H](CO)N3CCCCN(CC4CCOCC4)C[C@@H]23)cc1	none
CN(C)CC(=O)N1[C@H](C#N)[C@H](c2ccc(-c3ccccc3F)cc2)[C@H]1CO	none
COc1ccc2c3c(n(C)c2c1)[C@@H](CO)N(C)CC31CCN(C(=O)c2cccnc2)CC1	none
COc1cccc(-c2ccc([C@H]3[C@@H](CO)N4C(=O)CN(C(=O)NC(C)C)C[C@@H]34)cc2)c1	IDE exosite inh -5.4
CCC(=O)N1CCCCN2[C@H](C1)[C@@H](c1ccc(-c3cccc(C#N)c3)cc1)[C@@H]2CO	none
C/C=C/c1ccccc1[C@@H]1[C@H](C#N)N(C(=O)Cc2ccccn2)[C@H]1CO	none
COc1ccccc1NC(=O)N1CC(=O)N2[C@@H](CO)[C@H](c3ccc(C#CCC(C)C)cc3)[C@@H]2C1	none
O=C(c1ccccc1F)N1CC(=O)N2[C@@H](CO)[C@H](c3ccc(-c4ccccc4)cc3)[C@@H]2C1	none
COc1ccc2c3c([nH]c2c1)[C@@H](CO)N(Cc1cccc(F)c1)CC31CCN(C(C)=O)CC1	IDE exosite inh -4.25
Cc1ccccc1-c1ccc([C@H]2[C@@H](CO)N3C(=O)CN(C(=O)c4cccnc4)C[C@H]23)cc1	IDE exosite inh -17
COc1ccc(C#Cc2ccc([C@H]3[C@H](CO)N4C(=O)CN(C(=O)c5ccccc5)C[C@@H]34)cc2)cc1	none
N#C[C@H]1[C@@H](c2ccc(C3=CCCC3)cc2)[C@H](CO)N1C(=O)NC1CCCCC1	none
O=C(c1ccccc1F)N1CC(=O)N2[C@@H](CO)[C@H](c3ccc(-c4ccc(F)cc4)cc3)[C@@H]2C1	none
CN1c2ccc(Br)cc2[C@H]2[C@H](CCN2C(=O)CN2CCOCC2)[C@@H]1CO	none
COc1ccc(C#Cc2ccc([C@H]3[C@@H](CO)N4C(=O)CN(C(=O)NC(C)C)C[C@H]34)cc2)cc1	none
CC(C)CC#Cc1ccc([C@H]2[C@@H](CO)N3C(=O)CN(C(=O)NC(C)C)C[C@@H]23)cc1	none
C[C@H]1CN([C@@H](C)CO)C(=O)CCCn2nncc2CO[C@@H]1CN(C)C(=O)c1cc(-c2ccccc2)on1	none
COCC(=O)N1CC2(C1)CN(Cc1nccs1)[C@H](CO)c1c2c2ccc(OC)cc2n1C	none
O=C(C1CCOCC1)N1CC(=O)N2[C@H](CO)[C@@H](c3ccc(C#CC4CC4)cc3)[C@@H]2C1	none
COCC#Cc1ccc([C@@H]2[C@H]3CN(C(=O)C4CCC4)CC(=O)N3[C@H]2CO)cc1	none
CC(=O)N1CC2(C1)[C@@H](c1ccccc1)[C@@H](CO)N2C(=O)Cc1ccccc1	none
O=C(Nc1ccccc1F)N1CC(=O)N2[C@@H](CO)[C@@H](c3ccc(C#Cc4ccc(F)cc4)cc3)[C@@H]2C1	none
C[C@H]1CN([C@@H](C)CO)C(=O)c2cc(Br)cnc2O[C@H]1CN(C)Cc1ccc(Oc2ccccc2)cc1	IDE exosite inh -3.5
COc1ccccc1-c1ccc([C@@H]2[C@H]3CN(C(=O)CN4CCOCC4)CCCCN3[C@H]2CO)cc1	none
CCC(=O)N1CCCCN2[C@H](CO)[C@H](c3ccc(/C=C/c4ccccc4)cc3)[C@H]2C1	IDE exosite inh -3.1
O=C(Nc1cccc(F)c1)N1CC(=O)N2[C@H](CO)[C@@H](c3ccc(C#CCC4CCCC4)cc3)[C@H]2C1	none
COc1cccc(NC(=O)N2CC(=O)N3[C@H](C2)[C@@H](c2ccc(Br)cc2)[C@@H]3CO)c1	IDE exosite inh -3.2
C/C=C/c1ccc([C@H]2[C@H]3CN(CCC(F)(F)F)CCCCN3[C@H]2CO)cc1	none
CCS(=O)(=O)N1CC2(CN(C(=O)Cc3ccccn3)[C@H](CO)c3[nH]c4cc(OC)ccc4c32)C1	none
COCC(=O)N1CC(=O)N2[C@@H](CO)[C@H](c3ccc(C#Cc4cccnc4)cc3)[C@@H]2C1	none
C[C@@H]1CCCCO[C@@H](CN(C)C(=O)Nc2ccc(C(F)(F)F)cc2)[C@H](C)CN([C@H](C)CO)C(=O)c2cc(NS(=O)(=O)c3cn(C)cn3)ccc2O1	none
COc1ccc2c3c([nH]c2c1)[C@@H](CO)N(C(=O)c1ccc(F)cc1)CC31CCN(S(=O)(=O)c2cccs2)CC1	none
O=C(NC[C@H]1N[C@H](CO)[C@@H]1c1ccccc1)c1ccccc1F	none
CN(C)C(=O)C[C@H]1C[C@H]2c3cc(NC(=O)c4cccnc4)ccc3O[C@H]2[C@H](CO)O1	none
Cc1ccccc1S(=O)(=O)N1CC(=O)N2[C@H](C1)[C@H](c1ccc(C#CC3CC3)cc1)[C@@H]2CO	none
Cc1ccc(-c2ccc([C@H]3[C@@H](CO)N4C(=O)CN(C(=O)c5cccnc5)C[C@H]34)cc2)cc1	IDE exosite inh -3.07
COc1ccc(NC(=O)N2CC(=O)N3[C@H](C2)[C@H](c2ccc(-c4ccccc4)cc2)[C@@H]3CO)cc1	none
CN1C(=O)c2cc(NC(=O)c3cccc(F)c3)ccc2OC[C@H]2O[C@H](CC(=O)NCC3CCCCC3)CC[C@@H]21	none
C[C@H](NC(=O)C[C@H]1CC[C@@H]2[C@@H](COc3ccc(NC(=O)C4CCOCC4)cc3C(=O)N2C)O1)c1ccccc1	none
CCC(=O)N1CCCCN2[C@H](CO)[C@H](c3ccc(-c4ccc(F)cc4)cc3)[C@H]2C1	none
O=C(c1cccnc1)N1CC(=O)N2[C@@H](CO)[C@@H](c3ccc(-c4cccnc4)cc3)[C@@H]2C1	none
COc1ccccc1C#Cc1ccc([C@@H]2[C@@H](CO)N(C(=O)C3CCC3)[C@H]2C#N)cc1	IDE exosite inh -4.23
COc1ccccc1-c1ccc([C@@H]2[C@H](CO)N3CCCCN(C(=O)CN4CCOCC4)C[C@@H]23)cc1	IDE exosite inh -15.4
CCC(=O)N1CCCCN2[C@H](CO)[C@H](c3ccc(C#CCOC)cc3)[C@@H]2C1	none
COc1ccc(-c2ccc([C@H]3[C@H](CO)N4C(=O)CN(C(=O)C5CCCC5)C[C@@H]34)cc2)cc1	none
